# Data as given in PubChem BioAssay (NCATS).
# Records with an inconclusive call do not appear. A call without a number means that no potency is given here. Activity calls are given as the source filed them. The call rests on the fitted dose curve; in most records, active means well fitted curve in the direction sought with a large enough effect; inconclusive means small, poorly fitted or top-dose-only effect, or another doubt; inactive means no such curve, though single readings can be large; an effect the other way counts as inactive or inconclusive.
# Experiments:
# [1] = qHTS of pediatric cancer cell lines to identify multiple opportunities for drug repurposing: Primary screen for Rh30 cells (AID 1347107); further: series mostly up to about 46 µM; nearly all actives have a fitted effect of over 75% in size
# Method in brief: (§1)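 Cells (500-1,000/well) in growth media were settled 5 h at 37 degrees C, then given compounds for 48 h. Viability was read as CellTiter-Glo luminescence. Primary runs used MIPE at 11 points (0.78 nM-46 µM) and NPC at 8 points (0.59 nM-46 µM); follow-ups used 11 points.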
# [2] = qHTS of pediatric cancer cell lines to identify multiple opportunities for drug repurposing: Primary screen for Rh41 cells (AID 1347108);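 further: series mostly up to about 46 µM; luminescence drop marks cytotoxic hits; nearly all actives have a fitted effect of over 70% in size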
# Method in brief: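 Quantitative HTS format: each compound titrated (MIPE 11 points from 0.78 nM, NPC 8 points from 0.59 nM) onto cells plated 5 hours earlier. After 48 h at 37 degrees C, CellTiter-Glo luminescence was recorded.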
# [3] = qHTS of pediatric cancer cell lines to identify multiple opportunities for drug repurposing: Confirmatory screen for NB1643 cells (AID 1347109); further: nearly all actives have a fitted effect of over 45% in size; further: potency means the concentration at half of the fitted maximal effect
# Method in brief: as §1
# [4] = qHTS of pediatric cancer cell lines to identify multiple opportunities for drug repurposing: Confirmatory screen for A673 cells (AID 1347110);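 further: cells exposed to compound for 48 h before the viability read; nearly all actives have a fitted effect of over 65% in size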; further: potency means the concentration at half of the fitted maximal effect
# Method in brief: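 A673 cells at 500-1,000 cells/well were dosed 5 h after plating, in dilution series up to 46 uM final; primary runs used 8 or 11 points and confirmatory runs used 11 points. Viability was read by CellTiter-Glo luminescence after 48 h, against DMSO and 2.3 uM bortezomib controls.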
# [5] = qHTS of pediatric cancer cell lines to identify multiple opportunities for drug repurposing: Confirmatory screen for BT-12 cells (AID 1347112); further: nearly all actives have a fitted effect of over 55% in size
# Method in brief: as §1
# [6] = qHTS of pediatric cancer cell lines to identify multiple opportunities for drug repurposing: Confirmatory screen for DAOY cells (AID 1347114); further: nearly all actives have a fitted effect of over 65% in size; further: potency means the concentration at half of the fitted maximal effect
# Method in brief: (§2)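 Viability measured as metabolically active cells via CellTiter-Glo luminescence following 48 hours of compound exposure, 11-point dilutions in confirmatory testing. 500-1,000 cells/well plated 5 hours before dosing; controls were DMSO and 2.3 µM bortezomib.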
# [7] = qHTS of pediatric cancer cell lines to identify multiple opportunities for drug repurposing: Confirmatory screen for NB-EBc1 cells (AID 1347115);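 further: cells exposed to compound for 48 h before the viability read; nearly all actives have a fitted effect of over 45% in size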
# Method in brief: as §1
# [8] = qHTS of pediatric cancer cell lines to identify multiple opportunities for drug repurposing: Confirmatory screen for SJ-GBM2 cells (AID 1347116); conditions: outcome: dose series up to 45.9 µM; further: nearly all actives have a fitted effect of over 60% in size
# Method in brief: as §2
# [9] = qHTS of pediatric cancer cell lines to identify multiple opportunities for drug repurposing: Confirmatory screen for MG 63 (6-TG R) cells (AID 1347119); further: nearly all actives have a fitted effect of over 55% in size
# Method in brief: as §1
# [10] = qHTS of pediatric cancer cell lines to identify multiple opportunities for drug repurposing: Confirmatory screen for U-2 OS cells (AID 1347122); further: nearly all actives have a fitted effect of over 65% in size
# Method in brief: as §1
# [11] = qHTS of pediatric cancer cell lines to identify multiple opportunities for drug repurposing: Confirmatory screen for Rh41 cells (AID 1347123);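 further: 48 h compound exposure; nearly all actives have a fitted effect of over 60% in size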; further: potency means the concentration at half of the fitted maximal effect
# Method in brief: as §1
# [12] = qHTS of pediatric cancer cell lines to identify multiple opportunities for drug repurposing: Confirmatory screen for RD cells (AID 1347124);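 further: cells exposed to compound for 48 h before viability readout; nearly all actives have a fitted effect of over 65% in size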
# Method in brief: as §1
# [13] = qHTS of pediatric cancer cell lines to identify multiple opportunities for drug repurposing: Confirmatory screen for Rh18 cells (AID 1347125); further: nearly all actives have a fitted effect of over 55% in size
# Method in brief: as §1
# [14] = qHTS of pediatric cancer cell lines to identify multiple opportunities for drug repurposing: Confirmatory screen for Rh30 cells (AID 1347126); further: nearly all actives have a fitted effect of over 55% in size
# Method in brief: as §1
# [15] = qHTS of pediatric cancer cell lines to identify multiple opportunities for drug repurposing: Confirmatory screen for Saos-2 cells (AID 1347127); further: nearly all actives have a fitted effect of over 60% in size
# Method in brief: as §1
# [16] = qHTS of pediatric cancer cell lines to identify multiple opportunities for drug repurposing: Confirmatory screen for LAN-5 cells (AID 1347113); conditions: outcome: dose series up to 45.9 µM; further: nearly all actives have a fitted effect of over 65% in size
# Method in brief: as §1
# [17] = qHTS of pediatric cancer cell lines to identify multiple opportunities for drug repurposing: Confirmatory screen for BT-37 cells (AID 1347117); further: nearly all actives have a fitted effect of over 55% in size
# Method in brief: as §1
# [18] = qHTS of pediatric cancer cell lines to identify multiple opportunities for drug repurposing: Confirmatory screen for control Hh wild type fibroblast cells (AID 1347121); further: nearly all actives have a fitted effect of over 70% in size
# Method in brief: as §1
# [19] = qHTS of pediatric cancer cell lines to identify multiple opportunities for drug repurposing: Confirmatory screen for SK-N-MC cells (AID 1347111);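 further: potency means the concentration at half of the fitted maximal effect; cells exposed to compound for 48 h before the readout; nearly all actives have a fitted effect of over 70% in size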
# Method in brief: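 Metabolically active cells were quantified by ATP-dependent luminescence (CellTiter-Glo, 15 min at room temperature) following 48 h treatment. Cells had been plated at 500-1,000 per well and settled for 5 h beforehand.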
smiles,measurement,setting,value
CCOP(=S)(OCC)Oc1ccc2c(C)c(Cl)c(=O)oc2c1,outcome,[1],inactive
same,Potency,[2],inactive
same,Potency,[3],inactive
same,Potency,[4],inactive
same,Potency,[5],inactive
same,Potency,[6],inactive
same,Potency,[7],inactive
same,outcome,[8],inactive
same,outcome,[9],inactive
same,Potency,[10],inactive
same,Potency,[11],inactive
same,outcome,[12],inactive
same,Potency,[13],inactive
same,Potency,[14],inactive
same,Potency,[15],inactive
O=c1oc2ccccc2c(O)c1Cc1c(O)c2ccccc2oc1=O,outcome,[1],inactive
same,Potency,[2],inactive
C[C@H](N)C(=O)c1ccccc1,outcome,[1],inactive
same,Potency,[2],inactive
COc1ccc2c3c1O[C@H]1[C@H](O)CC[C@H]4[C@@H](C2)N(C)CC[C@@]341,outcome,[1],inactive
same,Potency,[2],inactive
COC(=O)C(Cl)C(=O)OC,outcome,[1],inactive
same,Potency,[2],inactive
CC(C)N(CCC(C(N)=O)(c1ccccc1)c1ccccn1)C(C)C (stereo not drawn),outcome,[1],inactive
same,Potency,[2],inactive
O=c1[nH]oc2c1CCNC2,outcome,[1],inactive
same,Potency,[2],inactive
Nc1nc(N)nc(NC2CC2)n1,outcome,[1],inactive
same,Potency,[2],inactive
Cc1ncsc1CCCl,outcome,[1],inactive
same,Potency,[2],inactive
CN1C(=O)CCS(=O)(=O)C1c1ccc(Cl)cc1 (stereo not drawn),outcome,[1],inactive
same,Potency,[2],inactive
CC(=O)NC1CCSC1=O (stereo not drawn),outcome,[1],inactive
same,Potency,[2],inactive
NCCc1ccc(O)cc1,outcome,[1],inactive
same,Potency,[2],inactive
COC(=O)[C@@H](N)CCCN/C(N)=N/[N+](=O)[O-],outcome,[1],inactive
same,Potency,[2],inactive
CC(C)c1cccc(C(C)C)c1O,outcome,[1],inactive
same,Potency,[2],inactive
C=CCC1([C@H](C)CCC)C(=O)NC(=O)NC1=O,outcome,[1],inactive
same,Potency,[2],inactive
C[C@]12CCC(=O)C=C1CC[C@@H]1[C@@H]2CC[C@@]2(C)[C@H]1CC[C@]2(C)O,outcome,[1],inactive
same,Potency,[3],inactive
same,Potency,[4],inactive
same,Potency,[5],inactive
same,outcome,[16],inactive
same,Potency,[7],inactive
same,outcome,[8],inactive
same,Potency,[17],inactive
same,outcome,[18],inactive
same,Potency,[11],18500 nM (active)
same,outcome,[12],inactive
same,Potency,[13],inactive
same,Potency,[14],inactive
same,Potency,[15],inactive
CN1CCC(O)(c2ccc(F)cc2)C(C(=O)c2ccc(F)cc2)C1 (stereo not drawn),outcome,[1],inactive
same,Potency,[2],inactive
c1ccc(CN2CCNCC2)cc1,outcome,[1],inactive
same,Potency,[2],inactive
CC(C)c1c(CN(C)C(C)Cc2ccccc2)n(C)n(-c2ccccc2)c1=O (stereo not drawn),Potency,[2],inactive
C[C@@H]1CC2=CC(=O)CC[C@@H]2[C@H]2CC[C@@]3(C)[C@@H](CC[C@]3(C)O)[C@@H]21,outcome,[1],inactive
same,Potency,[2],inactive
CNCC(=O)c1ccc(O)c(O)c1,outcome,[1],inactive
same,Potency,[2],inactive
Oc1ccc(Cl)cc1,outcome,[1],inactive
same,Potency,[2],inactive
O=C(N/N=C/c1ccc([N+](=O)[O-])o1)c1cc([N+](=O)[O-])cc([N+](=O)[O-])c1O,outcome,[1],inactive
same,Potency,[3],inactive
same,Potency,[4],inactive
same,Potency,[19],10400 nM (active)
same,Potency,[5],inactive
same,outcome,[16],inactive
same,Potency,[6],inactive
same,outcome,[8],inactive
same,Potency,[17],inactive
same,outcome,[18],inactive
same,Potency,[10],inactive
same,Potency,[11],inactive
same,outcome,[12],inactive
same,Potency,[13],inactive
same,Potency,[14],inactive
same,Potency,[15],inactive
CCC(CC)(CNC(=O)CCCO)c1cccc(OC)c1,outcome,[1],inactive
same,Potency,[2],inactive
CCCCCCCCCC(=O)O[C@H]1CC[C@H]2[C@@H]3CCC4=CC(=O)CC[C@@H]4[C@H]3CC[C@]12C,outcome,[1],inactive
same,Potency,[2],inactive
NC(=O)c1cc([N+](=O)[O-])cc([N+](=O)[O-])c1,outcome,[1],inactive
same,Potency,[2],inactive
C[C@H]1[C@@H]2Cc3ccc(O)cc3[C@@]1(C)CCN2C,outcome,[1],inactive
same,Potency,[2],inactive
[N-]=[N+]=CC(=O)OC[C@H](N)C(=O)O,outcome,[1],inactive
same,Potency,[2],inactive
CN1C(=O)NC(=O)C(C)(C2=CCCCC2)C1=O (stereo not drawn),Potency,[2],inactive
C[C@](O)(CS(=O)(=O)c1ccc(F)cc1)C(=O)Nc1ccc(C#N)c(C(F)(F)F)c1,Potency,[3],inactive
same,outcome,[16],inactive
same,outcome,[8],inactive
same,outcome,[9],inactive
same,Potency,[15],inactive
COc1cccc2c1C(=O)c1c(O)c3c(c(O)c1C2=O)C[C@@](O)(C(=O)CO)CC3OC1CC(N2CCOC(OC)C2)C(O)C(C)O1 (stereo partly drawn),Potency,[3],14.7 nM (active)
same,Potency,[4],23.3 nM (active)
same,Potency,[6],32.9 nM (active)
O=P1(N(CCCl)CCCl)NCCCO1 (stereo not drawn),Potency,[4],inactive
same,outcome,[16],inactive
same,outcome,[9],inactive
same,Potency,[15],inactive
O=C(O)CCCc1ccc(N(CCCl)CCCl)cc1,Potency,[6],inactive
